High-throughput results from PubChem.
tim23-1 inh – growth inhibitors of tim23-1 mutant yeast | S. cerevisiae tim23-1 growth, BacTiter-Glo luminescence, 24 h | inhibition, % at 20 µM | 1.3% of 330,000 active | AID 463212;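 active means growth inhibition of the mutant yeast at or above 50%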;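 further: temperature-sensitive mutant grown at 25 °C; plate controls were DMSO-treated mutant yeast for no effect and medium wells lacking yeast for full effect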
SUMO Mot1 rescue – inhibitors of SUMOylation pathway: yeast Mot1-301 growth rescue; S. cerevisiae Mot1-301 growth rescue, ATP luminescence, 38.5C; percent above DMSO median, 100 means doubled; 1% of 320,000 active; growth rescue, % at 18.8 µM;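 active means every valid replicate shows activation above 250% relative to neutral control wells; inactive means the rest, any valid replicate at or below 250%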;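 further: OY570 slx delta 5 strain wells were the positive control but not used for scaling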
tim10-1 inh – tim10-1 yeast growth inhibition; 2.2% of 330,000 active; S. cerevisiae tim10-1 ts strain growth, BacTiter-Glo, 24 h; inhibition, % at 20 µM; AID 463190;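 active means inhibition of at least 40%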;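 further: mutant grown at 25 °C; 0% = DMSO wells with yeast and 100% = wells holding no yeast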
PfHsp90 yeast 2 – growth inhibition of yeast expressing Plasmodium Hsp90 | S. cerevisiae expressing PfHsp90, BacTiter-Glo ATP, 48 h; yeast lacking PDR1 and PDR3 efflux regulators | inhibition, % at 9.4 µM | 0.32% of 310,000 active | AID 504621;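 active means every replicate shows inhibition above about 80%, whatever the replicate mean, limit read from the data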;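 further: 0% = DMSO neutral controls and 100% = 20 µM radicicol positive controls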
TIM10 inh – TIM10 yeast growth inhibition; S. cerevisiae TIM10 strain growth, BacTiter-Glo luminescence, 24 h; inhibition, % at 10 µM; 1.4% of 330,000 active; AID 463195;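 active means inhibition of 40% or more at the single tested concentration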;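 further: wild-type TIM10 isogenic control strain grown at permissive 25 °C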
tim10-1 confirm – tim10-1 yeast growth inhibition, confirmed; shares compounds with tim10-1 inh; S. cerevisiae tim10-1 ts strain growth, BacTiter-Glo, 24 h; inhibition, % at 20 µM; 56% of 7,400 active;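 active means inhibition of yeast growth at or above a set limit in either of two repeat tests at 20 µM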;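 further: tim10-1 mutant grown at permissive 25 °C to find synthetic lethal compounds; 0% = DMSO yeast wells and 100% = medium wells without yeast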
tim10 confirm – TIM10 yeast growth inhibition, confirmed. shares compounds with TIM10 inh. S. cerevisiae tim10 strain growth, BacTiter-Glo luminescence, 24 h. inhibition, % at 10 µM. 63% of 4,600 active. AID 463215;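 active means inhibition of yeast growth at or above a set limit in either of two replicates at 10 µM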;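 further: this counterscreen used the strain with wild-type TIM10; 0% = yeast with DMSO and 100% = medium wells lacking yeast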
tim23-1 confirm – tim23-1 yeast growth inhibition, confirmed. shares compounds with tim23-1 inh. S. cerevisiae tim23-1 growth, BacTiter-Glo luminescence, 24 h. inhibition, % at 20 µM. 83% of 4,400 active;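 active means inhibition above about 39% in either of two replicate wells at 20 µM, limit read from the data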;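 further: temperature-sensitive tim23-1 mutant grown at 25 °C; 0% = DMSO wells with yeast and 100% = medium wells without yeast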
* = called active by the depositor; x = no result given. Sampled rows, rich in hits. Any-hit rate of the full collection: about 4.4%.

SMILES | tim23-1 inh | SUMO Mot1 rescue | tim10-1 inh | PfHsp90 yeast 2 | TIM10 inh | tim10-1 confirm | tim10 confirm | tim23-1 confirm
FC(F)C(F)(F)c1cc(-c2ccc(Cl)cc2)n[nH]1 | 52* | -21 | 52* | x | 22 | 42* | x | 41*
Cc1ccc(C)c(/C=C2\N=C(c3ccccc3F)OC2=O)c1 | 53* | 6 | 40* | 0 | 46* | 57* | 53* | 54*
COCCN(C(=O)CSc1nnc(-c2ccncc2)n1C)c1c(N)n(CC(C)C)c(=O)[nH]c1=O | x | x | x | -6 | x | x | x | x
Cc1ccc(Nc2cc(C)nn2-c2nc(C)cc(C)n2)cc1 | 53* | 14 | 47* | -25 | 44* | 25 | -25 | 47*
Cc1ccc(-c2cc(C(=O)N3N=C(C(F)F)CC3(O)C(F)F)c3ccccc3n2)cc1C (centres undefined) | 52* | 37 | 50* | 113* | 27 | 17 | x | 5
O=C1CC(N2CCC(c3nc4ccccc4o3)CC2)C(=O)N1c1cc(Cl)cc(Cl)c1 (centres undefined) | 33 | 271 | 41* | x | 41* | 12 | 22 | x
CCC(C)(C)c1ccc(OCCCC[n+]2ccc(C)cc2)c(C(C)(C)CC)c1 | 60* | 171 | 42* | x | -38 | 17 | x | 39*
O=Cc1nccc2ccccc12 | x | x | x | -27 | x | x | x | x
CCCCOc1cccc(-c2nnc(N)s2)c1 | 52* | x | 53* | 11 | 29 | 36* | x | 50*
COC(=O)c1ccc(CN2CCC(n3nccc3NC(=O)C3CCCC3)CC2)cc1 | -7 | 2 | 8 | 35 | 6 | x | x | x
O=C(O)c1cccnc1SC1CC(=O)N(c2ccccc2)C1=O (centres undefined) | 20 | 2 | 1 | 10 | -1 | x | x | x
CC1CCCCC1NC(=O)/C(C#N)=C/c1ccc2c(c1)OCCO2 (centres undefined) | 63* | -21 | 50* | x | 55* | 53* | 5 | 62*
COC(=O)C1=C(C(=O)OC)[C@@H]2Nc3ccccc3[C@@]23C[C@@H](C(=O)OC)N(C(=O)CC(C)C)C3=N1 | 15 | -21 | -2 | -9 | 0 | x | x | x
CCn1c(CNc2ccc(Cl)cc2)nnc1SCCN1CCCCC1 | 9 | x | -5 | -1 | -15 | x | x | x
CCNC(=O)O/N=C(\C)c1sc(-c2ccc(Cl)cc2)nc1C | 57* | -10 | 60* | -12 | 21 | 54* | x | 64*
CC(C)(C)C(=O)Nc1ccc(-c2nnc3n2CCCCC3)cc1 | -7 | 0 | 1 | -1 | 0 | x | x | x
Cc1ccc2cc(/C=C/C(=O)c3ccco3)c(Cl)nc2c1 | 80* | -6 | 54* | x | 61* | 54* | 61* | 65*
Cc1ccc(CNC(=O)CC(C)S(=O)(=O)c2ccc3c(c2)NC(=O)CS3)o1 (centres undefined) | -2 | 13 | -1 | 10 | 7 | x | x | x
Cc1ccc(C(OCC(O)CNCc2ccc(F)cc2)c2ccccc2)cc1 (centres undefined) | 40 | -38 | 64* | 1 | 68* | 74* | 61* | x
CC[C@@]1(C(=O)OC)N[C@H](CN(C)S(=O)(=O)c2ccc(F)cc2)[C@@H]2C(=O)N(C)C(=O)[C@@H]21 | 1 | x | -6 | -1 | -6 | x | x | x
Cn1c(=O)c2c(ncn2CC(=O)N/N=C/c2c[nH]c3ccccc23)n(C)c1=O | -12 | -5 | 4 | x | -2 | x | x | x
O=[N+]([O-])c1ccccc1NCCNc1ncc(C(F)(F)F)cc1Cl | -1 | -6 | 18 | 3 | 7 | x | x | x
COc1cccc(C(=O)NC(=S)Nc2ccccc2N2CCOCC2)c1 | 53* | 9 | 44* | 16 | 39 | 30* | x | 46*
Cc1cc(C)n(/N=C/c2cc(Cl)cc(Cl)c2O)c(=O)c1 | 61* | 89 | 48* | -44 | 25 | 12 | x | 72*
Cc1nc2cc(C(=O)NCc3ccc4c(c3)OCO4)ccc2n1-c1ccc(Br)cc1 | 52* | 5 | 47* | 6 | 15 | 39* | x | 48*
SMILES | tim23-1 inh | SUMO Mot1 rescue | tim10-1 inh | PfHsp90 yeast 2 | TIM10 inh | tim10-1 confirm | tim10 confirm | tim23-1 confirm
O=C(NCCO)c1cccc2c1C(=O)c1ccccc1-2 | 5 | -3 | 2 | -3 | -1 | x | x | x
O=C(/C(=C/c1ccccc1)n1cncn1)c1ccc(Cl)cc1Cl | 92* | 184 | 80* | 8 | 82* | 82* | -4 | 91*
CCOC(=O)C1=C(N)OC2=C(C(=O)CC(C)(C)C2)C1C1CCCCC1 (centres undefined) | 56* | -4 | 45* | 37 | 28 | 34* | x | 46*
Brc1ccc2c(c1)OCCOCCOc1cc(Br)ccc1OCCOCCOCCO2 | 62* | -14 | 57* | 10 | 35 | 62* | x | 72*
NNC(=S)Nc1ccccc1Cl | 25 | -4 | 15 | -22 | -12 | x | x | x
Nc1ncnc2c1ncn2[C@@H]1O[C@H](COP(=O)(O)O)[C@@H](O)[C@H]1O | 84* | -71 | 87* | 70 | 76* | 85* | 66* | 90*
CC(=O)n1c2c(c3ccccc31)OC(N)=C(C#N)C2c1ccc(C(C)C)cc1 (centres undefined) | 55* | 16 | 42* | 13 | 35 | 37* | x | 52*
Cc1cc(Cl)ccc1NC(=S)NCc1ccccc1Cl | 44 | 21 | 39 | -2 | 36 | x | x | x
CCC1CSC(Nc2ccc(C(=O)/C=C/c3ccc(Br)cc3)cc2)=N1 (centres undefined) | 54* | 60 | 45* | -2 | 50* | 51* | 48* | 55*
Cc1ccc(-n2c(-c3cccc(C)c3)n[nH]c2=S)cc1 | 31 | 3 | 43* | -4 | 46* | 15 | 16 | x
O=C(Nc1nnc(Cc2ccccc2)s1)c1ccco1 | 54* | 1 | 50* | -11 | 34 | 29* | x | 43*
Cc1nc(N2CCN(c3ccccc3O)CC2)c2c(-c3ccccc3)csc2n1 | 51* | -6 | 42* | -40 | 33 | 32* | x | 48*
CN(CC(=O)Nc1ccc(F)c(F)c1F)C(=O)C1=NN(c2ccccc2)C(=O)CC1 | -9 | 44 | -9 | -2 | 3 | x | x | x
O=[N+]([O-])c1ccc(Nc2ccccc2)c2nonc12 | 60* | 47 | 49* | -13 | 45* | 37* | 39* | 67*
CC(Oc1ccccc1)C(=O)N1CCC2(CC1)Oc1ccc(Cl)cc1C(=O)C21CC(c2ccccc2)=NO1 (centres undefined) | 30 | -1 | 30 | x | 21 | x | x | x
Cc1ccc(N(C)S(=O)(=O)c2cc3c(cc2C)NC(=O)CO3)cc1 | -12 | -4 | -4 | -20 | -6 | x | x | x
